MEKK3 PB1 HTS – MEKK3-MEK5 PB1 interaction, increase or decrease; AID 1529; bead-based flow cytometry, Alexa488-MEK5 binding to MEKK3; actives lie on both sides; 0 = blocked by unlabeled MEK5, 100 = vehicle; Q99759; actives 1.4% (n = 290,000); binding response (% of control), % at 10 µM;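 active = binding response more than 3 SD above or below the average of its plate-row segment, actives on both sides; inconclusive = wells at one plate position flagged as instrument error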;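 also: Alexa488 bead fluorescence after subtracting the streptavidin-only scavenger bead signal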
Target sequence (Q99759 whole entry, looked up): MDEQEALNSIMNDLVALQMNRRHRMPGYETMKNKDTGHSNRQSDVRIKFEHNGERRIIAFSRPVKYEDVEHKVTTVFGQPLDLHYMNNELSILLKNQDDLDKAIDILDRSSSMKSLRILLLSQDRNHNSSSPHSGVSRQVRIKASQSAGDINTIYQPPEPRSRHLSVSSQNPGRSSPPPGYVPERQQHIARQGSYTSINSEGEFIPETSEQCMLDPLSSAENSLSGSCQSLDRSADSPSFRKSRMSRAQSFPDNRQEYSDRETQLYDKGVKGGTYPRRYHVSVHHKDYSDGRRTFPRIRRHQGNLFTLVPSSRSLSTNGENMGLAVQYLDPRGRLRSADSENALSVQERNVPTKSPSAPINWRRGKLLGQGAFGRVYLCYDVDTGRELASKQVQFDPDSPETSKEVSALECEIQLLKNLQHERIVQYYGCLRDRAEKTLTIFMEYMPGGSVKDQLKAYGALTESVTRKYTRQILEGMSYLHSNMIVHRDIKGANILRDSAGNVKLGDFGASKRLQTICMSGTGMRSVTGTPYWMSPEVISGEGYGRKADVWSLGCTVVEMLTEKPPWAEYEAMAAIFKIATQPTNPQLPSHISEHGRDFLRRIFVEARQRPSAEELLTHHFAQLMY
DNA FID counter – displaces DNA intercalator in HCV helicase counter-screen; DNA fluorescent intercalator displacement, fluorescence; inhibition, % at 7.9 µM; actives 0.17% (n = 290,000); in the data active = inhibition above about 37%;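 also: higher means more ethidium bromide displaced from hairpin DNA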
MEKK2 mut-MEK5 – signal of MEK5 binding to mutant human MEKK2 PB1 domain; AID 1530; percent response, % at 10 µM; actives 0.35% (n = 290,000); bead flow cytometry, Alexa488-MEK5 binding to MEKK2 mutant; in the data active = percent response above about 24%, passing the limit was not always enough
MEKK2 WT-MEK5 – raises or lowers MEK5 binding to wildtype human MEKK2 PB1 domain. Q9Y2U5. bead flow cytometry, Alexa488-MEK5 binding to MEKK2 WT; actives lie on both sides. binding response (% of control), % at 10 µM. actives 1.1% (n = 290,000). AID 1531; in the data active = binding response below about 67% or above about 130%; inconclusive = no clear call, values can overlap the other calls; inactive = in between
dFosB activator – activators of mouse delta FosB homodimer. purified delta FosB, TAMRA-CDK5 oligo fluorescence polarization; percent of positive-control signal above neutral wells. actives 0.99% (n = 340,000). activation, % at 25 µM;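 active = mean activation above about 17%, with every replicate also reaching it, limit read from the data, passing the limit was not always enough; inconclusive = only one of the two conditions met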
Of the large screens only hits and unclear results are named; the others gave an inactive call; [ ] = dose if it differs, or a comment. Compounds with a hit are over-represented: about 2.9% of the library has one in this group of screens.

Nc1c(C(=O)NCc2ccc3c(c2)OCO3)nnn1Cc1ccc(Br)cc1	dFosB activator 20
Cc1cc(C)cc(N(C(=O)CNC(=O)c2ccco2)C(C(=O)NC2CCCCC2)c2ccncc2)c1 (stereo unspecified)	none
CCN(CC)CCCNc1nc2ccccc2c2nc(-c3ccncc3)nn12	dFosB activator 67
O=C(NC(=S)Nc1nc(-c2ccccc2)cs1)c1ccco1	none
COc1ccc(C)cc1NC(=O)C1CCN(C(=O)c2ccco2)CC1	none
COc1cc2nc(=S)n(CCCN3CCOCC3)c(N)c2cc1OC	DNA FID counter 45.0
CC(C)N1CCc2c(sc(N)c2C#N)C1	MEKK2 WT-MEK5 2.0 (no result: DNA FID counter)
CCOC(=O)c1cnc2c(Cl)cccc2c1NCCCN1CCOCC1	none
COc1ccc(CCNC(=O)c2cc3c(=O)n4cccc(C)c4nc3n(CCCN3CCOCC3)c2=N)cc1	DNA FID counter 54.5
CCC(C)(C)NC(=O)C1CCN(S(=O)(=O)c2cccs2)CC1	MEKK2 mut-MEK5 81, MEKK2 WT-MEK5 296
Cc1ccc(S(=O)(=O)Oc2ccc3ccc(O)cc3c2)cc1	none
COc1cc(C(=O)NCC(c2ccccc2)N(C)C)ccc1OCc1c(C)noc1C (stereo unspecified)	none (no result: MEKK3 PB1 HTS, DNA FID counter, MEKK2 mut-MEK5, MEKK2 WT-MEK5)
Cc1ccc(NC(=O)c2ncn(CCCN(CCCn3cnc(C(=O)Nc4ccc(C)c(C)c4)n3)Cc3ccc4[nH]ccc4c3)n2)cc1C	dFosB activator 77 (no result: MEKK3 PB1 HTS, DNA FID counter, MEKK2 mut-MEK5, MEKK2 WT-MEK5)
CCn1nc(C)c(CN2CCC(C(=O)Nc3cccc(-c4cccc(F)c4)c3)CC2)c1C	MEKK2 mut-MEK5 25, MEKK2 WT-MEK5 136
Cc1ccc(-c2nnc(NCc3nc4ccccc4[nH]3)c3ccccc23)cc1S(=O)(=O)N(C)C	dFosB activator inconclusive
CCOc1ccc(-c2cc(C(=O)OC)[nH]n2)cc1	MEKK3 PB1 HTS 162, MEKK2 mut-MEK5 880
Cc1ccc(N(C)S(=O)(=O)c2cccc(C(=O)OCC(=O)c3c(N)n(C)c(=O)n(C)c3=O)c2)cc1	none (no result: MEKK3 PB1 HTS, DNA FID counter, MEKK2 mut-MEK5, MEKK2 WT-MEK5)
CC(C)(C)NC(=O)CN(Cc1cccs1)C(=O)CNS(=O)(=O)c1ccc(F)cc1	none
COc1ccc(/C=C/C(=O)OCC(=O)c2ccc(S(=O)(=O)N3CCCCC3)cc2)cc1OC	dFosB activator 84 (no result: MEKK3 PB1 HTS, DNA FID counter, MEKK2 mut-MEK5, MEKK2 WT-MEK5)
O=C(Nc1ccc(NC(=O)c2cccs2)cc1)c1ccc2c(c1)OCCO2	dFosB activator 17
COc1ccc(OC)c(Nc2c3ccccc3nc3ccccc23)c1	dFosB activator 36.6
CCN1CCN(c2cc(N3CCN(C(=O)c4ccco4)CC3)c3c4c(onc24)-c2ccccc2C3=O)CC1	MEKK3 PB1 HTS 78.0[inhibitor]
CC(C)Cc1ccc(CN2CCCC(NC(=O)CCN3CCCO3)C2)cc1 (stereo unspecified)	MEKK2 WT-MEK5 134.0
COc1cc2nc(NCCCN3CCN(C)CC3)n3nc(-c4ccccc4)nc3c2cc1OC	dFosB activator 166
O=C(COC(=O)c1oc2ccccc2c1CSc1ccc(Cl)cc1)NC1CCCC1	none
COc1ccc(C[C@H]2CN3C(=NC[C@H]3C)N2CCNC(=O)c2ccc(C)c(Br)c2)cc1	DNA FID counter 39.9
O=C(N/N=C/c1cc([N+](=O)[O-])ccc1O)c1cccc(NC(=O)c2cccc(Cl)c2)c1	dFosB activator 57
COc1ccc(-c2coc3cc4oc(=O)cc(-c5ccccc5)c4cc23)cc1F	MEKK3 PB1 HTS 132
CCC1CCCCN1CCCNC(=O)CS(=O)(=O)Cc1nc(-c2cccc(OC)c2)oc1C (stereo unspecified)	MEKK2 WT-MEK5 140.0
O=C(COC(=O)Cc1ccccc1F)NC(=O)NC1CCCC1	none (no result: MEKK3 PB1 HTS, DNA FID counter, MEKK2 mut-MEK5, MEKK2 WT-MEK5)
CC(=O)c1cccc(N(C(=O)c2ccco2)C(C(=O)NC2CCCCC2)c2ccc(C)o2)c1 (stereo unspecified)	none
COc1ccc(OC)c(NC(=O)CSc2nc3n[nH]c(C)c3c(=N)n2-c2cccc(Cl)c2C)c1	none
CNc1nc(C)c(C(=O)OCC(=O)OC)s1	DNA FID counter 37
O=S(=O)(c1ccc(F)c(F)c1)N1CCN(Cc2ccc3c(c2)OCO3)CC1	none
CCOc1cc2nc(-c3ccc(OC)c(OC)c3)nc(NCCCN3CCOCC3)c2cc1OC	DNA FID counter 42.6
COc1ccc(-n2c(=O)c(CCC(=O)NCCc3ccccc3F)nc3ccccc32)cc1	none (no result: MEKK3 PB1 HTS, DNA FID counter, MEKK2 mut-MEK5, MEKK2 WT-MEK5)
Cc1nc(NC(=O)c2ccccc2)sc1C1(C)CC(c2ccc(OC(F)(F)F)cc2)=NO1 (stereo unspecified)	none (no result: DNA FID counter, dFosB activator)
Cc1nn(Cc2ccc(Cl)c(Cl)c2)c(C)c1NC(=O)c1cc(-c2ccc3c(c2)OCO3)on1	none
CC(C)[C@H](NC(=O)OC(C)(C)C)C(=O)NCC1CCC(C(=O)N[C@@H](Cc2ccccc2)C(=O)O)CC1 (stereo partly specified)	none
CC(=O)c1cccc(NS(C)(=O)=O)c1	none
CC(=O)Nc1ccc2cc3ccc(NC(C)=O)cc3nc2c1	DNA FID counter 56
CC(C)CCCCCCCCCCCCC(=O)NCC(=O)NC1C(C)OC(Nc2ncnc3nc[nH]c23)C(O)C1O (stereo unspecified)	dFosB activator 67.6 (no result: MEKK3 PB1 HTS, DNA FID counter, MEKK2 mut-MEK5, MEKK2 WT-MEK5)
Cc1nc2c(=O)n(-c3cccc(C(F)(F)F)c3)nc(C)c2s1	none
O=C(Cn1cnc2ccccc2c1=O)NCCCN1CCCC1=O	none (no result: MEKK3 PB1 HTS, DNA FID counter, MEKK2 mut-MEK5, MEKK2 WT-MEK5)
Cc1ccc(-c2cc(-c3ccccc3)no2)cc1	none (no result: MEKK3 PB1 HTS, DNA FID counter, MEKK2 mut-MEK5, MEKK2 WT-MEK5)
CCOCCCNc1nc2c(C)cccn2c(=O)c1/C=C1\SC(=S)N(C(C)CC)C1=O (stereo unspecified)	MEKK3 PB1 HTS 28[inhibitor], MEKK2 mut-MEK5 127, dFosB activator inconclusive (no result: MEKK2 WT-MEK5)
C/C(=N\Nc1ccc2nncn2n1)c1ccc(Cl)s1	none (no result: dFosB activator)
N#Cc1cc(S(=O)(=O)c2ccccc2)c(N)[nH]c1=O	none
Cc1cc(C)c2c(c1)/C(=N/NC(=S)Nc1ccc(F)cc1)CCC2	dFosB activator 31
Nc1ccc(C(=O)Nc2cccc(N)c2)cc1	none
CCOc1ccc(OCC)c(NC(=O)CSc2nnc(C3CC3)n2CC)c1	none
Cc1cccc(/C=C2/Sc3ccc(C(=O)NCCCN4CCOCC4)cc3NC2=O)c1	MEKK2 mut-MEK5 25, MEKK2 WT-MEK5 149, dFosB activator 33
CN1CCN(c2ccc(NC(=S)NC(=O)c3cccc4c(Br)cccc34)cc2)CC1	MEKK2 WT-MEK5 173.0
CC(C)C(NC(=O)C1CCC(C(C)(C)C)CC1)C(=O)NCCc1ccc(S(N)(=O)=O)cc1 (stereo unspecified)	none
Cc1cc(=O)oc2cc(NC(=O)C(CCCN=C(N)N)NC(=O)OCc3ccccc3)ccc12 (stereo unspecified)	DNA FID counter 41
Cc1ccc(CNC(=O)Cn2cccc2C(=O)c2ccccc2C)cc1	MEKK2 WT-MEK5 -1.0
Clc1ccc(/C=C\c2nccc3c2[nH]c2ccccc23)cc1	dFosB activator 27.0

Screening data deposited in PubChem BioAssay by several laboratories.
